Results on 26 compounds are retold here after article PMC4336329 (PLoS ONE, 2015).

Molecules are shown by their SMILES. Out of some 310,000 compounds screened, about 14,000 (4.5%) showed an effect of 50% or more. The effect is printed as a negative number. Many of the other results were omitted from the sample, so strong results are more common in it than they were.
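Further: peak tail current of the secondary pulse compared with the same well before compound.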

The test deals with human ether-à-go-go-related gene (hERG) potassium channel (human, UniProt Q12809). In words: primary screen, population patch clamp on CHO cells stably expressing hERG; higher = less effect of the substance.
Chain of human ether-à-go-go-related gene (hERG) potassium channel (Q12809 whole entry, looked up): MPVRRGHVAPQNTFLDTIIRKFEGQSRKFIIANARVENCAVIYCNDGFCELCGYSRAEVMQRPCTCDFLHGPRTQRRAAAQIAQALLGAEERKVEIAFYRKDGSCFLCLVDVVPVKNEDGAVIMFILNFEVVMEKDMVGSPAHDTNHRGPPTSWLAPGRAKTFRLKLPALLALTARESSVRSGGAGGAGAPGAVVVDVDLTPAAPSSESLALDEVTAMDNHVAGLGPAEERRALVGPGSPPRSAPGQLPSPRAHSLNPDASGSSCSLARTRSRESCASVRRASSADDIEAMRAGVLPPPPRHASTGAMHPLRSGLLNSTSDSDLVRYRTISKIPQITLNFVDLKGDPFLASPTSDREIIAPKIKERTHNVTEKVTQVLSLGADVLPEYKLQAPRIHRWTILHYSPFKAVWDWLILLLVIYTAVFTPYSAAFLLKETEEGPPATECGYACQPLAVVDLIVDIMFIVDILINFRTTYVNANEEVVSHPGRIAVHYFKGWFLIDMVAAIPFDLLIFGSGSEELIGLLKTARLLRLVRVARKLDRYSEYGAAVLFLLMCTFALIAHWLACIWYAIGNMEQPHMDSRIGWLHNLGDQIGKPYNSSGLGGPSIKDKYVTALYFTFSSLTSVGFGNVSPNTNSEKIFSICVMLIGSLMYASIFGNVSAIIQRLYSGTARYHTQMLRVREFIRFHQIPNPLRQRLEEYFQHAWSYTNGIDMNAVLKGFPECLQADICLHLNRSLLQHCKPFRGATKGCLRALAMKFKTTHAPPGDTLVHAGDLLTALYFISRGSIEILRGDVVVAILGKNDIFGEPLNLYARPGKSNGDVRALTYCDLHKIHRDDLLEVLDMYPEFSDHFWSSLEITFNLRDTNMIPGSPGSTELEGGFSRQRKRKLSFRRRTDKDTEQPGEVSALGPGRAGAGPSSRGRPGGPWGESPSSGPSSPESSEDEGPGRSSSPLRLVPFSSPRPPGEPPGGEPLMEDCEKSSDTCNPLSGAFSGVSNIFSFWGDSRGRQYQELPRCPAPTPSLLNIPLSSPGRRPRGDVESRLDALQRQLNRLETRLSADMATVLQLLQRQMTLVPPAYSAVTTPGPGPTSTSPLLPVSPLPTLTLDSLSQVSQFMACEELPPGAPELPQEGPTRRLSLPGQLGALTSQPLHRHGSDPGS
In the case of `FC(F)Sc1ccc(-n2cc(-c3ccc(Cl)cc3)[n+]3c2CCC3)cc1.[Br-]`, the “hERG current change (%, negative = inhibition) at 10uM” value is -74.3%.

With `CC(C)(C)NC(=O)COC(=O)CCC(=O)c1ccc(F)cc1`, the “hERG current change (%, negative = inhibition) at 10uM” value is reported as 12%.

Consider `O=C1C=C(c2ccccc2)C(=O)N1Nc1ccccc1`, for which the “hERG current change (%, negative = inhibition) at 10uM” value is given as -77.2%.

As to `O=C(NCC1CCCN(Cc2cccc(F)c2)C1)c1cccc2ccccc12` (centres unmarked), the “hERG current change (%, negative = inhibition) at 10uM” value is on record as -17.6%.

On to `CC(/C=C/c1ccccc1)=N/NC(=O)c1cnccn1`, for which the “hERG current change (%, negative = inhibition) at 10uM” value is reported as 2.83%.

For the compound `O=C(NC(=S)N1CCN(c2ccc(Cl)cc2[N+](=O)[O-])CC1)c1cccs1`, the “hERG current change (%, negative = inhibition) at 10uM” value came out at -30%.

For the compound `COc1ccc(C(CNC(=O)Cc2ccccc2Cl)N2CCCCC2)cc1` (centres unmarked), the “hERG current change (%, negative = inhibition) at 10uM” value amounted to 23%.

On to `CCC1CCCCN1C(=O)CSc1nnc(CNC(=O)COc2ccc(Cl)cc2)o1` (centres unmarked), for which the “hERG current change (%, negative = inhibition) at 10uM” value is listed as -32.5%.

Consider `COc1cc2ccccc2cc1C(=O)N(CCN(C)C)c1nc2ccc(Br)cc2s1.Cl`, for which the “hERG current change (%, negative = inhibition) at 10uM” value is on record as 9.85%.

Turning to `CC(C)CCNC(=O)c1ccc2c(SCC(=O)O)c3c(nc2c1)CCCC3`, the “hERG current change (%, negative = inhibition) at 10uM” value is -2.6%.

Consider `O=C(C[n+]1cccc(C(=O)Nc2ccccc2)c1)c1ccc([N+](=O)[O-])cc1.[Br-]`, for which the “hERG current change (%, negative = inhibition) at 10uM” value is -73.1%.

`Cc1ccc(C(CNS(=O)(=O)c2ccc(C)cc2)N2CCN(C)CC2)cc1` (centres unmarked): the “hERG current change (%, negative = inhibition) at 10uM” value is recorded as -62.8%.

For `CC1Cc2ccccc2N1C(=O)CSc1nc2c(c(=O)n(C)c(=O)n2C)n1Cc1ccccc1` (centres unmarked), the “hERG current change (%, negative = inhibition) at 10uM” value is -33.7%.

For the compound `CCOc1nc(Nc2ccc(OC)cc2)nc(N2CCOCC2)n1`, the “hERG current change (%, negative = inhibition) at 10uM” value is given as -4.52%.

Consider `CCCCNC(=O)CSc1nc2cc3c(cc2c(=O)n1Cc1ccco1)OCO3`, for which the “hERG current change (%, negative = inhibition) at 10uM” value turned out to be -10.8%.

`COc1ccccc1CNC(=O)N1CCN(c2ccccc2C)CC1`: the “hERG current change (%, negative = inhibition) at 10uM” value is given as 6.36%.

Regarding `Cc1ccc(N(CC(=O)N2CCCCCC2)S(=O)(=O)c2ccccc2)cc1`, the “hERG current change (%, negative = inhibition) at 10uM” value is -25.3%.

Take `Cc1ccc(NS(=O)(=O)c2ccc(C(=O)NCc3ccccn3)cc2)cc1`: the “hERG current change (%, negative = inhibition) at 10uM” value was 18.8%.

For `Cc1ccc(N(CCCCN2C(=O)c3ccccc3C2=O)C(=O)c2cccs2)cc1`, the “hERG current change (%, negative = inhibition) at 10uM” value is recorded as -67.3%.

As to `Cc1ccc(NC2CCCN(C(=O)c3ccccc3N3CCOCC3)C2)cc1C` (centres unmarked), the “hERG current change (%, negative = inhibition) at 10uM” value is given as -0.641%.

Consider `CN(C)CCCN(CCCNC(=O)/C=N/O)Cc1ccccc1`, for which the “hERG current change (%, negative = inhibition) at 10uM” value is 1.31%.

`CCOC(=O)CC(NC(=O)Cc1ccccc1)c1ccccc1Cl` (centres unmarked): the “hERG current change (%, negative = inhibition) at 10uM” value is 1.83%.

On to `Cn1c(=Nc2ccc(N3CCOCC3)cc2)ccc2ccccc21`, for which the “hERG current change (%, negative = inhibition) at 10uM” value was -47.5%.

Regarding `COc1ccccc1N1CCN(C(=O)CCCCCn2c(=O)[nH]c3ccsc3c2=O)CC1`, the “hERG current change (%, negative = inhibition) at 10uM” value is given as -24.7%.

In the case of `COc1ccc(C2C3=C(CC(C)(C)CC3=O)Oc3ncn(Cc4ccccc4)c(=N)c32)cc1` (centres unmarked), the “hERG current change (%, negative = inhibition) at 10uM” value is listed as -55.5%.

With `O=C(NCc1cccnc1)c1cc(Sc2ccc(F)cc2F)nc2ccccc12`, the “hERG current change (%, negative = inhibition) at 10uM” value is listed as -55.3%.
